# Test results taken from PMC7862700, “An all-to-all approach to the identification of sequence-specific readers for epigenetic DNA modifications on cytosine”.
# Columns and labels:
# Assay in all cases: DAPPL (digital affinity profiling via proximity ligation, sequencing); 10 mM Tris-HCl pH 7.5, 50 mM NaCl, 1 mM DTT, 4% glycerol, room temperature, 30 min; GST-TFs on glutathione beads, 16-mer random dsDNA library, 0.1% formaldehyde crosslink after washing; high values mean tight binding
# FLI1 = biological target: T1, FLI1 (Homo sapiens, UniProt Q01543 1-452); details: protein: recombinant; tags: N-terminal GST; dsDNA, one strand shown
# T1 sequence: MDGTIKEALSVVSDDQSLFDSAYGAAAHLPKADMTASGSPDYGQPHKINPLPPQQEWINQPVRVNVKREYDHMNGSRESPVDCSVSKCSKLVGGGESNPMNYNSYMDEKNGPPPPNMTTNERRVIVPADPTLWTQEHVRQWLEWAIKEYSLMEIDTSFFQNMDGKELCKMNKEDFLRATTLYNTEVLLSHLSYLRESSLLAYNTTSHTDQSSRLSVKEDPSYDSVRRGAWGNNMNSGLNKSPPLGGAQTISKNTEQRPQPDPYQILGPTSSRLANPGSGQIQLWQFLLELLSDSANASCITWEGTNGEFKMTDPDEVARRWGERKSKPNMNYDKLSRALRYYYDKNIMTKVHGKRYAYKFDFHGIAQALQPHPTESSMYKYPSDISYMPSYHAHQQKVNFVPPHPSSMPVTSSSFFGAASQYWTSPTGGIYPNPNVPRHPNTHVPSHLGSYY
# Procedure, shortened: (§1)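 Binding signal is defined as a hexamer's read frequency for one factor over its frequency for the tag-only sample. To obtain reads, GST-fused human transcription factors were expressed in yeast, captured on glutathione beads, barcoded with DNA and pooled with that sample. Pools met 200 nmole of a 16-mer random double-stranded DNA library in Tris/NaCl/DTT/glycerol buffer for 30 min at room temperature before washing, 0.1% formaldehyde crosslinking, proximity ligation (BsaI/T4 ligase, 1 h, 37 °C), PCR and Illumina NextSeq500 sequencing.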
# ELK1 = biological target: T2, ELK1 (Homo sapiens, UniProt P19419 1-428); details: protein: recombinant; tags: N-terminal GST; dsDNA, one strand shown
# T2 sequence: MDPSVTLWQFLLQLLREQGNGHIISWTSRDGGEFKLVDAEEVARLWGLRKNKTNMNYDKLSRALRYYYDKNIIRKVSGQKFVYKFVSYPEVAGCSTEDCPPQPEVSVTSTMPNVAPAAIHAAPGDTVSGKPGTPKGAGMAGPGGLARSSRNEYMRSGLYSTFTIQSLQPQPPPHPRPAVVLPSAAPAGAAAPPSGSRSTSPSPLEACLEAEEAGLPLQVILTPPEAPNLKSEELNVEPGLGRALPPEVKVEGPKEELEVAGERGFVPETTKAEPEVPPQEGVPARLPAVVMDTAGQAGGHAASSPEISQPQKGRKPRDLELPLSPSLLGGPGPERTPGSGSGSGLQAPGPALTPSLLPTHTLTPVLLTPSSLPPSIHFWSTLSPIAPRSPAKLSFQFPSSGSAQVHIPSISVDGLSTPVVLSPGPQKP
# Procedure, shortened: as §1
# GABPA = biological target: T3, GABPA (Homo sapiens, UniProt Q06546 1-454); details: protein: recombinant; tags: N-terminal GST; dsDNA, one strand shown
# T3 sequence: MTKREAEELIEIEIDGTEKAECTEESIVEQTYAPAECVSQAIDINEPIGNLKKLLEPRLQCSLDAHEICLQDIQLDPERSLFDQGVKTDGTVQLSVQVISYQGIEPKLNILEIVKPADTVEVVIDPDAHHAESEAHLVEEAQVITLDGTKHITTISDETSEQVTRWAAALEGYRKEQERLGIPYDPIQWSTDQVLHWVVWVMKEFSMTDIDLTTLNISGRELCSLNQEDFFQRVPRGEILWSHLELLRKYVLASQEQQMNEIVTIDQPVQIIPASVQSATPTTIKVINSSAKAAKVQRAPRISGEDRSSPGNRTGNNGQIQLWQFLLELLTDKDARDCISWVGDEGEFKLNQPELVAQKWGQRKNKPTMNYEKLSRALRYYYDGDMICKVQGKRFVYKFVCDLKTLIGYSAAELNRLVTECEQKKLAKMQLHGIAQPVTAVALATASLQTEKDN
# Procedure, shortened: as §1
# ERG = biological target: T4, ERG (Homo sapiens, UniProt P11308 1-479); details: protein: recombinant; tags: N-terminal GST; dsDNA, one strand shown
# T4 sequence: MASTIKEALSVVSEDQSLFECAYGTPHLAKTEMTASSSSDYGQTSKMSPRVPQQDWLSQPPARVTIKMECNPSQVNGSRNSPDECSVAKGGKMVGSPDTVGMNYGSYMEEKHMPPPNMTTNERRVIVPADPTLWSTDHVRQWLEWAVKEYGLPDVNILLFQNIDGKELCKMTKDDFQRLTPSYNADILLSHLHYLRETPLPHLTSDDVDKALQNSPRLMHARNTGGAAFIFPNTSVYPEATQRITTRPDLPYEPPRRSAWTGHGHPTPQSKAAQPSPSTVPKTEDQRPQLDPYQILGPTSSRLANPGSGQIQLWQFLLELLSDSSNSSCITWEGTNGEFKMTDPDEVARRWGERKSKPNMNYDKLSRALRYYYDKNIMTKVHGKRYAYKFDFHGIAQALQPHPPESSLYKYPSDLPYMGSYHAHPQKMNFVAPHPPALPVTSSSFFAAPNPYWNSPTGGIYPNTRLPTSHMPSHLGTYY
# Procedure, shortened: as §1
# ELF1 = ELF1 (Homo sapiens, UniProt P32519 1-619); details: protein: recombinant; tags: N-terminal GST; dsDNA, one strand shown
# Chain of ELF1 (P32519 whole entry): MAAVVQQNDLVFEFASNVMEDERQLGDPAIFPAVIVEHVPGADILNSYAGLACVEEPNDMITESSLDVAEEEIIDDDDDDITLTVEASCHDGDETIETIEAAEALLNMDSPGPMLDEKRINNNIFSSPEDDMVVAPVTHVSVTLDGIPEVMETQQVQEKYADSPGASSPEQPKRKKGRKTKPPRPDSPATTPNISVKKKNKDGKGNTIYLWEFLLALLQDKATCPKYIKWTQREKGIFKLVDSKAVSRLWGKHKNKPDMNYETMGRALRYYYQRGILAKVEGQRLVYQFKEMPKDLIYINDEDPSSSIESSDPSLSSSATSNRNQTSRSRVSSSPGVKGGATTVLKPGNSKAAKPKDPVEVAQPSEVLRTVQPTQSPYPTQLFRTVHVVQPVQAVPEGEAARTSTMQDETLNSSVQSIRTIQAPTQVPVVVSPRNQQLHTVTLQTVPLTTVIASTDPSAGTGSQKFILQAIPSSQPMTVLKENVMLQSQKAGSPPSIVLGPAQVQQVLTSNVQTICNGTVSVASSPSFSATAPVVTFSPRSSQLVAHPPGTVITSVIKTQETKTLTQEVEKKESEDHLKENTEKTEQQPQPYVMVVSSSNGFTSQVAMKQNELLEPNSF
# Procedure, shortened: as §1
# EHF = biological target: T5, EHF (Homo sapiens, UniProt Q9NZC4 1-300); details: protein: recombinant; tags: N-terminal GST; dsDNA, one strand shown
# T5 sequence: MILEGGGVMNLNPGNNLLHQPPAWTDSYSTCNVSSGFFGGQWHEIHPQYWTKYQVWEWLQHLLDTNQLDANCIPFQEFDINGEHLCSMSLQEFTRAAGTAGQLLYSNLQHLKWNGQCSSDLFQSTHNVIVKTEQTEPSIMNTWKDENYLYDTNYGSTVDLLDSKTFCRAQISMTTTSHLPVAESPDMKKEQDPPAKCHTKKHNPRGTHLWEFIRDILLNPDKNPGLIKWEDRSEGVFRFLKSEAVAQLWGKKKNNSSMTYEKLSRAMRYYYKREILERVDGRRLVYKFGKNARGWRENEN
# Procedure, shortened: as §1
# SPI1 = SPI1 (Homo sapiens, UniProt P17947 1-270); details: protein: recombinant; tags: N-terminal GST; dsDNA, one strand shown
# Procedure, shortened: as §1
# SPIB = SPIB (Homo sapiens, UniProt Q01892 1-262); details: protein: recombinant; tags: N-terminal GST; dsDNA, one strand shown
# Chain of SPIB (Q01892 whole entry): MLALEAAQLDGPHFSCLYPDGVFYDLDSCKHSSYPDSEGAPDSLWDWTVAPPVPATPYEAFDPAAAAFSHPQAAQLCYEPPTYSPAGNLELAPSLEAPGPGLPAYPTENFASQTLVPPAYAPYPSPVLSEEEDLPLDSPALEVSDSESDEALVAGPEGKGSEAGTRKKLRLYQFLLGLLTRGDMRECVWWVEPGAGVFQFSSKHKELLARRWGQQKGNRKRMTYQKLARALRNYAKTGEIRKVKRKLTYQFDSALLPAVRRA
# Procedure, shortened: as §1
# ELK3 = biological target: T6, ELK3 (Homo sapiens, UniProt P41970 1-407); details: protein: recombinant; tags: N-terminal GST; dsDNA, one strand shown
# T6 sequence: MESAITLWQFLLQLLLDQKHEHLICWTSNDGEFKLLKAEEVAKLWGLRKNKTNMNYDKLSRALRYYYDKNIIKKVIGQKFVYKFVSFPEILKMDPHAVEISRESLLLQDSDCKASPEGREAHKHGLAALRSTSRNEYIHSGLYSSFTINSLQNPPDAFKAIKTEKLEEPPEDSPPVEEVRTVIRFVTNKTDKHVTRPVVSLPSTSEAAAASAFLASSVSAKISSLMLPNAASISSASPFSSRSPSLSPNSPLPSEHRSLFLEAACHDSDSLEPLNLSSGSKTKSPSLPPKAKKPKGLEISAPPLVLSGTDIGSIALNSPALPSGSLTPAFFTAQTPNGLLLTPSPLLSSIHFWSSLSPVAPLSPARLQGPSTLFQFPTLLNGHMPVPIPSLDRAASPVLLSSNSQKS
# Procedure, shortened: as §1
# FEV = biological target: T7, FEV (Homo sapiens, UniProt Q99581 1-238); details: protein: recombinant; tags: N-terminal GST; dsDNA, one strand shown
# T7 sequence: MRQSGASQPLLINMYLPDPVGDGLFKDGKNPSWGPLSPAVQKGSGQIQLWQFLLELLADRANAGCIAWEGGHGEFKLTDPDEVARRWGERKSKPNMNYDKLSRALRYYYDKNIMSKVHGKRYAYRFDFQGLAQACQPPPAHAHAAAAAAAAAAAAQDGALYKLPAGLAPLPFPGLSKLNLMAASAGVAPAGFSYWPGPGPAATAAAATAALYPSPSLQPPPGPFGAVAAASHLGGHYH
# Procedure, shortened: as §1
# ETV5 = ETV5 (Homo sapiens, UniProt P41161 1-510); details: protein: recombinant; tags: N-terminal GST; dsDNA, one strand shown
# Chain of ETV5 (P41161 whole entry): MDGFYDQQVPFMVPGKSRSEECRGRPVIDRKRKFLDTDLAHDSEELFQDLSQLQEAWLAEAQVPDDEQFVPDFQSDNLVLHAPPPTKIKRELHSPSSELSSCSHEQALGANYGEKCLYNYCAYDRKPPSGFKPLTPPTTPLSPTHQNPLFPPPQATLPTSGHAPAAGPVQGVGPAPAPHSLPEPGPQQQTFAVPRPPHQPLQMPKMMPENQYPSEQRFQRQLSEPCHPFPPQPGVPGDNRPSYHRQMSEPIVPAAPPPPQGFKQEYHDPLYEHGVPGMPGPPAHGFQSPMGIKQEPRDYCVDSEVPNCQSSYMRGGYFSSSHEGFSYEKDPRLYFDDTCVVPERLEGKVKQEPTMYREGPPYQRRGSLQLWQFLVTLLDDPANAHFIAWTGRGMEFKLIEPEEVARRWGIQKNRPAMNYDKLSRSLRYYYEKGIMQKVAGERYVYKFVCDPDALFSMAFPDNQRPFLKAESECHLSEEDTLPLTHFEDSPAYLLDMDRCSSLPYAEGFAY
# Procedure, shortened: as §1
# HSF1 = HSF1 (Homo sapiens, UniProt Q00613 1-529); details: protein: recombinant; tags: N-terminal GST; chain copies: 3; dsDNA, one strand shown
# Chain of HSF1 (Q00613 whole entry): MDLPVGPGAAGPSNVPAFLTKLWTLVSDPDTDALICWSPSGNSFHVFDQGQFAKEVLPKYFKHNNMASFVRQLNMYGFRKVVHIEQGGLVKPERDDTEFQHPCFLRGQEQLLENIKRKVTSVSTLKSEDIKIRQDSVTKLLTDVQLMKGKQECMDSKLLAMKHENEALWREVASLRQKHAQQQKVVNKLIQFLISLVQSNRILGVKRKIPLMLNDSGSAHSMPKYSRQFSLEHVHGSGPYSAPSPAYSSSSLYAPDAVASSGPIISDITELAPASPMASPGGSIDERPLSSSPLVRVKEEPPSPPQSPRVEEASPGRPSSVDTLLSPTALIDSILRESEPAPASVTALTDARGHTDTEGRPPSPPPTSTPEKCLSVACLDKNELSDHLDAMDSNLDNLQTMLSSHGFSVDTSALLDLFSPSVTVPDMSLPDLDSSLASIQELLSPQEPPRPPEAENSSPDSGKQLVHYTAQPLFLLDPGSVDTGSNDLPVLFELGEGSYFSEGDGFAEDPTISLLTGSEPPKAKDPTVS
# Procedure, shortened: as §1
# SPIC = biological target: T8, SPIC (Homo sapiens, UniProt Q8N5J4 1-248); details: protein: recombinant; tags: N-terminal GST; dsDNA, one strand shown
# T8 sequence: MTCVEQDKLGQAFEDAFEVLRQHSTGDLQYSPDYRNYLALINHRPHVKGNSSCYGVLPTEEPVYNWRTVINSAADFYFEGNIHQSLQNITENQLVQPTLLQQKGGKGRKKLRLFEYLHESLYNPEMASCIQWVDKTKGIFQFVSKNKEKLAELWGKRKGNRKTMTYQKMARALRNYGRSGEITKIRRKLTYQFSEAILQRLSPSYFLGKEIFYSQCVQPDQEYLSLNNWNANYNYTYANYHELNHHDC
# Procedure, shortened: as §1
# ELF4 = ELF4 (Homo sapiens, UniProt Q99607 1-663); details: protein: recombinant; tags: N-terminal GST; dsDNA, one strand shown
# Chain of ELF4 (Q99607 whole entry): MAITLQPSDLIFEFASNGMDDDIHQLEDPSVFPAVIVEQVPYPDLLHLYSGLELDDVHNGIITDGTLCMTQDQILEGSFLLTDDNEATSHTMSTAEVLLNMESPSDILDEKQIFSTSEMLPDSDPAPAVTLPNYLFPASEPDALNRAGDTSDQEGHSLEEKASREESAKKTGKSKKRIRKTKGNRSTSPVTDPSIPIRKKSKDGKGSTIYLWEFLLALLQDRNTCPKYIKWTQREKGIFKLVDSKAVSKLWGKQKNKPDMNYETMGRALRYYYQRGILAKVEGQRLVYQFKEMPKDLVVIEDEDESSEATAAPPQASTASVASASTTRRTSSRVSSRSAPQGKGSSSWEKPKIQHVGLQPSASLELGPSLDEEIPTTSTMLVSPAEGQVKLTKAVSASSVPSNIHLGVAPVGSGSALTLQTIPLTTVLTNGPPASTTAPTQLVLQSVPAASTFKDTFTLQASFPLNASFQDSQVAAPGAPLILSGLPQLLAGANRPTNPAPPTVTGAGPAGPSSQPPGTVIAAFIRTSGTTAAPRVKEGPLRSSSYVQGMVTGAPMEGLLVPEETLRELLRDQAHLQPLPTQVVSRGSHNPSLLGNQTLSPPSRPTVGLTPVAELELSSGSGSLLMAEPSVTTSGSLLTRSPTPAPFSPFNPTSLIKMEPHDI
# Procedure, shortened: as §1
# ELK4 = biological target: T9, ELK4 (Homo sapiens, UniProt P28324-2 1-405); details: protein: recombinant; tags: N-terminal GST; dsDNA, one strand shown
# T9 sequence: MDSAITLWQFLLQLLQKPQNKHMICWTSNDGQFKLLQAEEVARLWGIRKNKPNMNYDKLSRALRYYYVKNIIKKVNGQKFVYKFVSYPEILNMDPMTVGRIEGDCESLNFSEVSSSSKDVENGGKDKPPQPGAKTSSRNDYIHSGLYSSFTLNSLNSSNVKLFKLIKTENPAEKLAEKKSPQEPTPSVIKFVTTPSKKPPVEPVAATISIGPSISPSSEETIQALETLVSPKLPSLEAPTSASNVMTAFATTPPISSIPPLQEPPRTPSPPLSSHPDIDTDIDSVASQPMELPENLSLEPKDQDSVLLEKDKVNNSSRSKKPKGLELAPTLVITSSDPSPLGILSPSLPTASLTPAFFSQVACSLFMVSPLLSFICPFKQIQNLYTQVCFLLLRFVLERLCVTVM
# Procedure, shortened: as §1
# ETV2 = biological target: T10, ETV2 (Homo sapiens, UniProt O00321 1-342); details: protein: recombinant; tags: N-terminal GST; dsDNA, one strand shown
# T10 sequence: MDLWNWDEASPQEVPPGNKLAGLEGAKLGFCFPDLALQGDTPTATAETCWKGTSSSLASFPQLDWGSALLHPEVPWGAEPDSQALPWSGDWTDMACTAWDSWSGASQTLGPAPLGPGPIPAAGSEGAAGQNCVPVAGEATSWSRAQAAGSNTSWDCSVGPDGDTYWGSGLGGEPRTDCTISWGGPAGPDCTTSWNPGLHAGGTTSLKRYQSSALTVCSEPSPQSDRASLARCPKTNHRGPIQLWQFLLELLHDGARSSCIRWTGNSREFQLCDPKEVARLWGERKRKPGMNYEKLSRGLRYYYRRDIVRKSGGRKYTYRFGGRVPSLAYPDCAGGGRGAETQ
# Procedure, shortened: as §1
# ELF3 = biological target: T11, ELF3 (Homo sapiens, UniProt P78545 1-371); details: protein: recombinant; tags: N-terminal GST; dsDNA, one strand shown
# T11 sequence: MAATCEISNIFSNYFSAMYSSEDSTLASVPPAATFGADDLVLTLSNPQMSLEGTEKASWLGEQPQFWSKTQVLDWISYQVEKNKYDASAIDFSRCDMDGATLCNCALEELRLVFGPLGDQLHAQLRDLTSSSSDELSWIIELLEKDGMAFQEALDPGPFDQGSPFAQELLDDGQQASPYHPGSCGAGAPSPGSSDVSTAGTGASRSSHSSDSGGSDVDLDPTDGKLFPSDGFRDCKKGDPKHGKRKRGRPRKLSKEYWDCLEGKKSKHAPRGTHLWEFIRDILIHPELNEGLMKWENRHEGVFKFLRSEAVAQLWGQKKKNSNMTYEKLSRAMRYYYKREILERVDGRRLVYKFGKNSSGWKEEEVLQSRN
# Procedure, shortened: as §1
# CRX = CRX (Homo sapiens, UniProt O43186 1-299); details: protein: recombinant; tags: N-terminal GST; dsDNA, one strand shown
# Chain of CRX (O43186 whole entry): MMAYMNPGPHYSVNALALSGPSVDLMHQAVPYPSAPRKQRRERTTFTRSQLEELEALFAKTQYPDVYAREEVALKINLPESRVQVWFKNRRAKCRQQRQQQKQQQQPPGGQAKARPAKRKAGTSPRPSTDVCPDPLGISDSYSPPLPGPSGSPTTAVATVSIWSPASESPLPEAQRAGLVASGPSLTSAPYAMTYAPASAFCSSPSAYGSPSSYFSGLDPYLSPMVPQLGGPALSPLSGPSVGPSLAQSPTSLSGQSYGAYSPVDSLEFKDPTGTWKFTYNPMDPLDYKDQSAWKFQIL
# Procedure, shortened: as §1
# ETV1 = ETV1 (Homo sapiens, UniProt P50549 1-477); details: protein: recombinant; tags: N-terminal GST; dsDNA, one strand shown
# Chain of ETV1 (P50549 whole entry): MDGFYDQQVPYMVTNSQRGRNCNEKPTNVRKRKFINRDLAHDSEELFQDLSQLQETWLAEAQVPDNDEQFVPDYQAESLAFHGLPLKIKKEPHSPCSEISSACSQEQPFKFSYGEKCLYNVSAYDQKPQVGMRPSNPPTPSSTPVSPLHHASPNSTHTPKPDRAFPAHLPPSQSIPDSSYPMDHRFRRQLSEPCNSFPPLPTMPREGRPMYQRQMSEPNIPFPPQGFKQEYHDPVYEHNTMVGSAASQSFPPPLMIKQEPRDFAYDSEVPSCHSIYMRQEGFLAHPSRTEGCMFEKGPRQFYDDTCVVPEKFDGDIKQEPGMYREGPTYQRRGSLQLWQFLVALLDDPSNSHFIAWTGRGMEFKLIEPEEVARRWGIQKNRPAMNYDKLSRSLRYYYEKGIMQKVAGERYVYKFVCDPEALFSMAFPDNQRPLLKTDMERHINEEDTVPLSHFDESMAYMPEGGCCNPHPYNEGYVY
# Procedure, shortened: as §1
sequence,measurement,setting,value
TATACG,binding signal,FLI1,"1.32 fold enrichment (6-mer frequency, TF over GST control)"
same,binding signal,ELK1,"1.31 fold enrichment (6-mer frequency, TF over GST control)"
same,binding signal,GABPA,"1.3 fold enrichment (6-mer frequency, TF over GST control)"
same,binding signal,ERG,"1.24 fold enrichment (6-mer frequency, TF over GST control)"
same,binding signal,ELF1,"1.31 fold enrichment (6-mer frequency, TF over GST control)"
same,binding signal,EHF,"1.2 fold enrichment (6-mer frequency, TF over GST control)"
same,binding signal,SPI1,"1.2 fold enrichment (6-mer frequency, TF over GST control)"
same,binding signal,SPIB,"1.35 fold enrichment (6-mer frequency, TF over GST control)"
same,binding signal,ELK3,"1.22 fold enrichment (6-mer frequency, TF over GST control)"
same,binding signal,FEV,"1.18 fold enrichment (6-mer frequency, TF over GST control)"
same,binding signal,ETV5,"1.25 fold enrichment (6-mer frequency, TF over GST control)"
same,binding signal,HSF1,"1.27 fold enrichment (6-mer frequency, TF over GST control)"
same,binding signal,SPIC,"1.1 fold enrichment (6-mer frequency, TF over GST control)"
same,binding signal,ELF4,"1.31 fold enrichment (6-mer frequency, TF over GST control)"
same,binding signal,ELK4,"1.14 fold enrichment (6-mer frequency, TF over GST control)"
same,binding signal,ETV2,"1.15 fold enrichment (6-mer frequency, TF over GST control)"
same,binding signal,ELF3,"1.26 fold enrichment (6-mer frequency, TF over GST control)"
same,binding signal,CRX,"1.39 fold enrichment (6-mer frequency, TF over GST control)"
same,binding signal,ETV1,"1.32 fold enrichment (6-mer frequency, TF over GST control)"
